From PubChem BioAssay AID1159580 (chemical genetic matrix, 2015)
About 2,000 (36%) of roughly 5,500 compounds were called active. Roughly 18% stayed inconclusive and do not appear here. Cut-off read from the data, not from the text of the source: active = normalized growth mostly below about 0.91 (no sharp cut-off); inconclusive = no clear call, values can overlap the other calls; inactive = mostly above about 0.92. This is one part of the list.

Test: chemical genetic growth profiling, strain panel (AID 1159580);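 note: tested at 20 µM; growth read once vehicle control cultures reached saturation at 30 °C; 1 = growth at the plate median or of vehicle wells; lower values mean less growth of the strain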
Conditions: growth OD

Measured: normalized growth

Cn1c(=O)[nH]c2nc[nH]c2c1=O
inactive: S. cerevisiae deletion strains, locus YAL021C, strain ccr4, hits give low values 0.98 | S. cerevisiae deletion strains, locus YAL026C, strain drs2, hits give low values 1.01 | S. cerevisiae deletion strains, locus YAL030W, strain snc1, hits give low values 1 | S. cerevisiae deletion strains, locus YBL061C, strain skt5, hits give low values 0.992 | S. cerevisiae deletion strains, locus YBR009C, strain hhf1, hits give low values 0.992 | S. cerevisiae deletion strains, locus YBR021W, strain FUR4, hits give low values 1.01 | S. cerevisiae deletion strains, locus YBR023C, strain chs3, hits give low values 0.993 | S. cerevisiae deletion strains, locus YBR171W, strain sec66, hits give low values 0.972 | S. cerevisiae deletion strains, locus YBR229C, strain ROT2, hits give low values 0.995 | S. cerevisiae deletion strains, locus YBR231C, strain swc5, hits give low values 0.989 | S. cerevisiae deletion strains, locus YBR279W, strain paf1, hits give low values 1 | S. cerevisiae deletion strains, locus YCL011C, strain gbp2, hits give low values 0.996 | S. cerevisiae deletion strains, locus YCL016C, strain dcc1, hits give low values 0.994 | S. cerevisiae deletion strains, locus YCL029C, strain bik1, hits give low values 0.992 | S. cerevisiae deletion strains, locus YCL061C, strain MRC1, hits give low values 0.999 | S. cerevisiae deletion strains, locus YCL069W, strain vba3, hits give low values 0.993 | S. cerevisiae deletion strains, locus YCR088W, strain abp1, hits give low values 1.01 | S. cerevisiae deletion strains, locus YDL005C, strain med2, hits give low values 0.993 | S. cerevisiae deletion strains, locus YDL035C, strain GPR1, hits give low values 1.01 | S. cerevisiae deletion strains, locus YDL040C, strain nat1, hits give low values 0.987 | S. cerevisiae deletion strains, locus YDL074C, strain BRE1, hits give low values 1.04 | S. cerevisiae deletion strains, locus YDL101C, strain DUN1, hits give low values 1.01 | S. cerevisiae deletion strains, locus YDL134C, strain PPH21, hits give low values 1 | S. cerevisiae deletion strains, locus YDL185W, strain tfp1, hits give low values 1.01 | S. cerevisiae deletion strains, locus YDL192W, strain arf1, hits give low values 0.985 | S. cerevisiae deletion strains, locus YDR001C, strain nth1, hits give low values 1 | S. cerevisiae deletion strains, locus YDR069C, strain doa4, hits give low values 1 | S. cerevisiae deletion strains, locus YDR101C, strain arx1, hits give low values 0.995 | S. cerevisiae deletion strains, locus YDR137W, strain rgp1, hits give low values 0.976 | S. cerevisiae deletion strains, locus YDR159W, strain sac3, hits give low values 1.01 | S. cerevisiae deletion strains, locus YDR162C, strain NBP2, hits give low values 1.03 | S. cerevisiae deletion strains, locus YDR195W, strain ref2 0.966 | S. cerevisiae deletion strains, locus YDR297W, strain sur2, hits give low values 1 | S. cerevisiae deletion strains, locus YDR318W, strain mcm21, hits give low values 0.994 | S. cerevisiae deletion strains, locus YDR334W, strain swr1, hits give low values 0.998 | S. cerevisiae deletion strains, locus YDR335W, strain msn5, hits give low values 0.987 | S. cerevisiae deletion strains, locus YDR388W, hits give low values 0.994 | S. cerevisiae deletion strains, locus YDR392W, strain spt3, hits give low values 0.972 | S. cerevisiae deletion strains, locus YDR502C, strain sam2, hits give low values 0.997 | S. cerevisiae deletion strains, locus YEL003W, strain gim4, hits give low values 1.01 | S. cerevisiae deletion strains, locus YEL037C, strain rad23, hits give low values 0.992 | S. cerevisiae deletion strains, locus YEL061C, strain CIN8 (second series), hits give low values 0.995 | S. cerevisiae deletion strains, locus YEL061C, strain CIN8, hits give low values 1 | S. cerevisiae deletion strains, locus YER015W, strain faa2, hits give low values 1.01 | S. cerevisiae deletion strains, locus YER016W, strain bim1, hits give low values 0.993 | S. cerevisiae deletion strains, locus YER110C, hits give low values 1 | S. cerevisiae deletion strains, locus YER111C, strain swi4, hits give low values 0.99 | S. cerevisiae deletion strains, locus YER155C, strain BEM2 (second series), hits give low values 0.992 | S. cerevisiae deletion strains, locus YER155C, strain BEM2, hits give low values 1.01 | S. cerevisiae deletion strains, locus YER167W, strain BCK2, hits give low values 0.997 | S. cerevisiae deletion strains, locus YFR010W, strain ubp6, hits give low values 1.01 | S. cerevisiae deletion strains, locus YGL078C, strain dbp3, hits give low values 1.01 | S. cerevisiae deletion strains, locus YGL086W, strain mad1, hits give low values 1.01 | S. cerevisiae deletion strains, locus YGL167C, strain pmr1, hits give low values 1 | S. cerevisiae deletion strains, locus YGL173C, strain kem1, hits give low values 1.02 | S. cerevisiae deletion strains, locus YGL227W, strain vid30, hits give low values 1 | S. cerevisiae deletion strains, locus YGL240W, strain doc1, hits give low values 1.01 | S. cerevisiae deletion strains, locus YGL248W, strain PDE1, hits give low values 0.996 | S. cerevisiae deletion strains, locus YGL253W, strain hxk2, hits give low values 1 | S. cerevisiae deletion strains, locus YGR078C, strain PAC10, hits give low values 1.01 | S. cerevisiae deletion strains, locus YGR135W, strain pre9, hits give low values 1.01 | S. cerevisiae deletion strains, locus YGR252W, strain gcn5, hits give low values 1.01 | S. cerevisiae deletion strains, locus YHR013C, strain ard1, hits give low values 0.989 | S. cerevisiae deletion strains, locus YHR027C, strain rpn1, hits give low values 1.02 | S. cerevisiae deletion strains, locus YHR030C, strain SLT2, hits give low values 1.02 | S. cerevisiae deletion strains, locus YHR079C, strain IRE1 (second series), hits give low values 1 | S. cerevisiae deletion strains, locus YHR094C, strain hxt1, hits give low values 0.993 | S. cerevisiae deletion strains, locus YHR129C, strain ARP1, hits give low values 1 | S. cerevisiae deletion strains, locus YHR142W, strain chs7, hits give low values 0.997 | S. cerevisiae deletion strains, locus YHR200W, strain rpn10, hits give low values 0.983 | S. cerevisiae deletion strains, locus YIL066C, strain RNR3, hits give low values 1.01 | S. cerevisiae deletion strains, locus YIL073C, strain SPO22, hits give low values 1.03 | S. cerevisiae deletion strains, locus YIL125W, strain kgd1, hits give low values 1 | S. cerevisiae deletion strains, locus YIR030C, strain dcg1, hits give low values 0.995 | S. cerevisiae deletion strains, locus YJL092W, strain hpr5, hits give low values 1 | S. cerevisiae deletion strains, locus YJL095W, strain BCK1 (second series), hits give low values 0.997 | S. cerevisiae deletion strains, locus YJL095W, strain BCK1, hits give low values 1.03 | S. cerevisiae deletion strains, locus YJL115W, strain asf1, hits give low values 1.01 | S. cerevisiae deletion strains, locus YJL129C, strain trk1, hits give low values 1.01 | S. cerevisiae deletion strains, locus YJL134W, strain LCB3, hits give low values 1.01 | S. cerevisiae deletion strains, locus YJL154C, strain vps35, hits give low values 0.997 | S. cerevisiae deletion strains, locus YJL164C, strain tpk1, hits give low values 0.981 | S. cerevisiae deletion strains, locus YJL166W, strain qcr8, hits give low values 0.995 | S. cerevisiae deletion strains, locus YJL168C, strain set2, hits give low values 0.994 | S. cerevisiae deletion strains, locus YJL187C, strain SWE1 (second series), hits give low values 1.01 | S. cerevisiae deletion strains, locus YJL187C, strain SWE1, hits give low values 1 | S. cerevisiae deletion strains, locus YJR043C, strain POL32, hits give low values 1.03 | S. cerevisiae deletion strains, locus YJR075W, strain HOC1, hits give low values 1.01 | S. cerevisiae deletion strains, locus YKL068W, hits give low values 1 | S. cerevisiae deletion strains, locus YKL085W, strain MDH1 (second series), hits give low values 1.02 | S. cerevisiae deletion strains, locus YKL085W, strain MDH1, hits give low values 1.02 | S. cerevisiae deletion strains, locus YKL160W, strain elf1, hits give low values 0.978 | S. cerevisiae deletion strains, locus YKL190W, strain CNB1, hits give low values 1.02 | S. cerevisiae deletion strains, locus YKR001C, strain vps1, hits give low values 1.01 | S. cerevisiae deletion strains, locus YKR026C, strain gcn3, hits give low values 0.999 | S. cerevisiae deletion strains, locus YKR091W, strain srl3, hits give low values 0.997 | S. cerevisiae deletion strains, locus YLL001W, strain dnm1, hits give low values 0.977 | S. cerevisiae deletion strains, locus YLL026W, hits give low values 1 | S. cerevisiae deletion strains, locus YLL041C, strain sdh2, hits give low values 0.999 | S. cerevisiae deletion strains, locus YLR027C, strain aat2, hits give low values 0.991 | S. cerevisiae deletion strains, locus YLR039C, strain RIC1, hits give low values 1.03 | S. cerevisiae deletion strains, locus YLR058C, strain SHM2, hits give low values 1.01 | S. cerevisiae deletion strains, locus YLR102C, strain apc9, hits give low values 1.01 | S. cerevisiae deletion strains, locus YLR221C, strain rsa3, hits give low values 1.01 | S. cerevisiae deletion strains, locus YLR258W, strain gsy2, hits give low values 1.01 | S. cerevisiae deletion strains, locus YLR262C, strain YPT6 (second series), hits give low values 0.979 | S. cerevisiae deletion strains, locus YLR262C, strain YPT6, hits give low values 1.04 | S. cerevisiae deletion strains, locus YLR268W, strain sec22, hits give low values 1.01 | S. cerevisiae deletion strains, locus YLR320W, strain mms22, hits give low values 1 | S. cerevisiae deletion strains, locus YLR330W, strain CHS5, hits give low values 1 | S. cerevisiae deletion strains, locus YLR342W, strain FKS1 (second series), hits give low values 1.01 | S. cerevisiae deletion strains, locus YLR342W, strain FKS1, hits give low values 1 | S. cerevisiae deletion strains, locus YLR357W, strain rsc2, hits give low values 0.977 | S. cerevisiae deletion strains, locus YLR370C, strain arc18, hits give low values 0.999 | S. cerevisiae deletion strains, locus YLR371W, strain rom2, hits give low values 1 | S. cerevisiae deletion strains, locus YLR384C, strain iki3, hits give low values 1 | S. cerevisiae deletion strains, locus YLR418C, strain cdc73, hits give low values 1.01 | S. cerevisiae deletion strains, locus YML016C, strain PPZ1, hits give low values 1 | S. cerevisiae deletion strains, locus YML032C, strain rad52, hits give low values 0.991 | S. cerevisiae deletion strains, locus YML120C, strain ndi1, hits give low values 1 | S. cerevisiae deletion strains, locus YML124C, strain tub3, hits give low values 0.996 | S. cerevisiae deletion strains, locus YMR058W, strain fet3, hits give low values 1.01 | S. cerevisiae deletion strains, locus YMR078C, strain ctf18, hits give low values 0.996 | S. cerevisiae deletion strains, locus YMR125W, strain sto1, hits give low values 0.998 | S. cerevisiae deletion strains, locus YMR129W, hits give low values 1 | S. cerevisiae deletion strains, locus YMR205C, strain PFK2, hits give low values 0.998 | S. cerevisiae deletion strains, locus YMR223W, strain ubp8, hits give low values 0.991 | S. cerevisiae deletion strains, locus YMR231W, strain pep5, hits give low values 0.967 | S. cerevisiae deletion strains, locus YMR307W, strain GAS1, hits give low values 1.05 | S. cerevisiae deletion strains, locus YNL067W, strain RPL9B, hits give low values 1.02 | S. cerevisiae deletion strains, locus YNL071W, strain lat1, hits give low values 1 | S. cerevisiae deletion strains, locus YNL153C, strain GIM3, hits give low values 0.998 | S. cerevisiae deletion strains, locus YNL209W, strain ssb2, hits give low values 0.998 | S. cerevisiae deletion strains, locus YNL233W, strain BNI4, hits give low values 1.01 | S. cerevisiae deletion strains, locus YNL248C, strain rpa49, hits give low values 1.01 | S. cerevisiae deletion strains, locus YNL250W, strain rad50, hits give low values 0.994 | S. cerevisiae deletion strains, locus YNL271C, strain bni1, hits give low values 1 | S. cerevisiae deletion strains, locus YNL298W, strain CLA4, hits give low values 0.999 | S. cerevisiae deletion strains, locus YNL307C, strain MCK1, hits give low values 1 | S. cerevisiae deletion strains, locus YNL322C, strain KRE1 (second series), hits give low values 1.01 | S. cerevisiae deletion strains, locus YNL322C, strain KRE1, hits give low values 1.01 | S. cerevisiae deletion strains, locus YNR049C, strain mso1, hits give low values 1.02 | S. cerevisiae deletion strains, locus YNR052C, strain pop2, hits give low values 0.996 | S. cerevisiae deletion strains, locus YOL012C, strain htz1 0.704 | S. cerevisiae deletion strains, locus YOL147C, strain pex11, hits give low values 1.01 | S. cerevisiae deletion strains, locus YOR001W, strain rrp6, hits give low values 1.02 | S. cerevisiae deletion strains, locus YOR061W, strain CKA2, hits give low values 1.01 | S. cerevisiae deletion strains, locus YOR069W, strain VPS5, hits give low values 1.01 | S. cerevisiae deletion strains, locus YOR070C, strain gyp1, hits give low values 1 | S. cerevisiae deletion strains, locus YOR080W, strain dia2, hits give low values 1.01 | S. cerevisiae deletion strains, locus YOR083W, strain WHI5, hits give low values 0.975 | S. cerevisiae deletion strains, locus YOR106W, strain vam3, hits give low values 1 | S. cerevisiae deletion strains, locus YOR136W, strain idh2, hits give low values 0.998 | S. cerevisiae deletion strains, locus YOR144C, strain elg1, hits give low values 0.996 | S. cerevisiae deletion strains, locus YOR184W, strain ser1, hits give low values 1.02 | S. cerevisiae deletion strains, locus YOR265W, strain rbl2, hits give low values 0.994 | S. cerevisiae deletion strains, locus YOR270C, strain vph1, hits give low values 1 | S. cerevisiae deletion strains, locus YOR290C, strain snf2, hits give low values 0.961 | S. cerevisiae deletion strains, locus YOR316C, strain cot1, hits give low values 0.992 | S. cerevisiae deletion strains, locus YPL051W, strain arl3, hits give low values 0.97 | S. cerevisiae deletion strains, locus YPL078C, strain atp4, hits give low values 0.97 | S. cerevisiae deletion strains, locus YPL106C, strain sse1, hits give low values 0.994 | S. cerevisiae deletion strains, locus YPL240C, strain hsp82, hits give low values 0.999 | S. cerevisiae deletion strains, locus YPL241C, strain CIN2, hits give low values 1.01 | S. cerevisiae deletion strains, locus YPR119W, strain clb2, hits give low values 0.995 | S. cerevisiae deletion strains, locus YPR141C, strain kar3, hits give low values 0.997 | S. cerevisiae deletion strains, locus YPR163C, strain tif3, hits give low values 0.988 | S. cerevisiae deletion strains, locus YPR167C, strain met16, hits give low values 0.997 | S. cerevisiae deletion strains, strain wtn01, hits give low values 1.02 | S. cerevisiae strains, strain wild type, hits give low values 1.01
